Source: PubChem (National Center for Advancing Translational Sciences (NCATS))
GPT2 inhibitor: blocks human glutamate pyruvate transaminase 2. Q8TD30. Recombinant GPT2, coupled pyruvate oxidase/HRP Amplex Red fluorescence. Potency, µM (highest dose often 57.7 µM), for the others: top-dose activity change, negative = inhibition, most hits filed as inhibitors. 0.25% of 100,000 active; further: on the % scale 0 is the no-effect control and ±100 the full control effect; nearly all actives have a fitted effect of over 60% in size
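Recombinant GPT2 (10ng/uL) with 250uM a-KG and 2mM L-alanine, 30 min at room temperature, in HEPES pH 7.5 buffer. Pyruvate detected by pyruvate oxidase/HRP/Amplex Red fluorescence after 30 min in the dark; AOA (50uM) as positive control.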
HEK cytotox: HEK 293 cell cytotoxicity; HEK 293 viability, ATP luminescence (CellTiter-Glo), 48-72 h; Potency, µM (top dose mostly 115 µM), inactives show at the highest dose activity change, negative = cytotoxicity, actives largely listed as inhibitors; 6.6% of 94,000 active; further: on the % scale 0 is the no-effect control and ±100 the full control effect; nearly all actives have a fitted effect of over 60% in size
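Read-out: CellTiter-Glo ATP luminescence. Cells: HEK 293, 250 cells/well. Exposure: 48 or 72 hr, 37 degree Celsius.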
hNpr1 antagonist: human Npr1 receptor antagonism. P16066. HEK293 hNpr1 GloSensor cGMP, ANP-stimulated luminescence. Potency, µM (top dose mostly 46.3 µM), inactives show at the highest dose activity change, negative = inhibition, most hits filed as inhibitors. 1.6% of 76,000 active; calls by dose curve; further: on the % scale 0 is the no-effect control and ±100 the full control effect; nearly all actives have a fitted effect of over 60% in size
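Compound pre-incubated 30 min at room temperature on GloSensor-loaded HEK293 cells stably carrying hNpr1 and the pGS-40F cGMP biosensor. Stimulation uses hNppA at 0.1 nM final; luminescence is taken at baseline and 20 min post-agonist.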
3T3 cytotox: kills NIH 3T3 cells; NIH 3T3 viability, CellTiter-Glo ATP luminescence, 48-72 h; Potency, µM (titrated, usually from 96.7 µM), without a hit: at the top dose activity change, negative = cytotoxicity, usual class: inhibitors; 4.3% of 94,000 active; further: on the % scale 0 is the no-effect control and ±100 the full control effect; nearly all actives have a fitted effect of over 55% in size
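Mouse fibroblast NIH 3T3 cells, 400 per well, received compound via pintool and were incubated for 48 or 72 hr prior to CellTiter-Glo ATP luminescence measurement.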
FLuc inh-1: inhibitors of firefly (Photinus pyralis) luciferase | P08659 | purified P. pyralis luciferase, luminescence, biochemical | Potency, µM (titrated, usually from 115 µM), actives largely listed as inhibitors | 2.5% of 76,000 active | AID 1347043; further: on the % scale 0 is the no-effect control and ±100 the full control effect; nearly all actives have a fitted effect of over 65% in size
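Purified P. pyralis luciferase (10nM final) in 50mM Tris acetate pH 7.5, 10mM Mg acetate, 0.01% Tween-20, 0.05% BSA with 10uM D-luciferin and 10uM ATP. Compounds titrated qHTS. Luminescence imaged on CCD.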
FLuc SDR no ATP: firefly luciferase binding stabilization, ATP absent. shares compounds with FLuc inh-1. Purified FLuc-C-HiBiT, Nano-Glo HiBiT luminescence, no ATP. Potency, µM (top dose mostly 32.7 µM), for the others: at the highest dose activation (signal gain), usual class: activators. 7.8% of 1,300 active. AID 1963318; further: nearly all actives have a fitted effect of over 55% in size
FLuc SDR ATP: firefly luciferase binding stabilization, ATP added | purified FLuc-C-HiBiT + ATP, HiBiT complementation luminescence | Potency, µM (series often up to 32.7 µM), without a hit: at the highest dose activation (gain of signal), most hits filed as activators | 8.7% of 1,300 active | shares compounds with FLuc inh-1;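 further: signal reports ligand binding via conformational change of the enzyme rather than luciferase catalysis; % of control where 0% means no effect; nearly all actives have a fitted effect of over 55% in size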
FLuc inh-2: inhibitors of firefly luciferase enzymatic activity. shares compounds with FLuc inh-1. purified FLuc-C-HiBiT enzyme, luciferin luminescence. Potency, µM (top dose mostly 32.7 µM), for the others: at the highest dose activity change, negative = inhibition, usual class: inhibitors. 42% of 1,300 active; further: on the % scale 0 is the no-effect control and ±100 the full control effect; nearly all actives have a fitted effect of over 70% in size
Starred values were filed as active, the others as inactive; i = inactive; ? = inconclusive; . = no result given; [ ] = dose if it differs, or a comment. Only some compounds are listed: those with a hit (about 10% of all), similar ones and a draw of the others. Unless noted, the call rests on the fitted dose curve; in most records, active means well fitted curve in the direction sought with a large enough effect; inconclusive means small, poorly fitted or top-dose-only effect, or another doubt; inactive means no such curve, though single readings can be large; an effect the other way counts as inactive or inconclusive. Potency means the concentration at half of the fitted maximal effect.

SMILES	GPT2 inhibitor	HEK cytotox	hNpr1 antagonist	3T3 cytotox	FLuc inh-1	FLuc SDR no ATP	FLuc SDR ATP	FLuc inh-2
Cc1cc(C)n(CCC(=O)N2CCc3c(c(C(=O)N4CCOCC4)nn3CCc3ccccc3)C2)n1	i	?	-14.1%	4.3%	i	.	.	.
CCCN(C)C(=O)c1c(-c2ccccc2)noc1[C@H](C)O	0.5%[88.5 µM]	-13.5%[230 µM]	-3.8%[70.6 µM]	3.0%[174 µM]	i	.	.	.
Cc1ccc(NC(=O)c2oc3ccc4c(c3c2C)C(=O)CC(C)(C)O4)c(C)c1	.	.	.	.	.	20.0%	?	?
COc1ccc(C(=O)N2CCC3(CC2)N=C(c2cccc(Br)c2)NO3)cc1OC	i	?	?	?	i	.	.	.
CCOc1ccc(/C=C/c2nc3ccccc3n2S(=O)(=O)c2cccc(Cl)c2)cc1	.	.	.	.	.	3.13µM*	?	0.394µM*
CC(C)Oc1cccc(-c2cccc(COc3ccc4c(cnn4CC[S+](C)(=O)[O-])c3)c2)c1	-0.8%	28.2µM*	?	?	6.31µM*	13.4%	11.6%	?
COc1ccc(-c2noc([C@@H](C)NCC3CCCC3)c2C(=O)O)cc1	1.3%[88.5 µM]	?	2.5%[70.6 µM]	1.5%[138 µM]	i	.	.	.
COc1ccc(OC)c(-c2noc(Nc3cccc(F)c3)n2)c1	i	?	-4.9%	-12.0%	i	.	.	.
CN(C)CC1(O)CCC2(CCN(C(=O)c3[nH]nc4c3CCc3ccccc3-4)CC2)CC1	i	-3.7%	1.6%	-13.7%	i	.	.	.
Cc1ccc(NC(=O)C2CCN(c3nc(-c4ccc(C(C)C)cc4)no3)CC2)c(Cl)c1	.	.	.	.	.	17.9%	?	?
O=C(NCCc1ccccc1)C1CCN(Cc2ccccc2-c2ccccc2F)CC1	.	?	.	-21.1%	.	.	.	.
O=C(Nc1ccccc1)N1CCC(OCCOc2cccnc2)CC1	i	i	.	-9.4%	.	.	.	.
O=C(c1ccccc1)N1CCCC(C(=O)N2CCC(N3CCCC3=O)CC2)C1 (stereo not given)	?	0.4%	.	-3.1%	.	.	.	.
Cc1ccc(C(=O)O)cc1Nc1nc2ccccc2n2nnnc12	.	.	.	.	.	12.6%	11.2%	?
CNC(=O)c1cccc(-c2cnc(NC(=O)c3cn(C)cn3)c3c2CCO3)c1	.	.	.	.	.	22.6%[49.3 µM]	?	?
Cc1ccc(-n2ncc3c(N4CCCC(C)C4)ncnc32)cc1C (stereo not given)	.	.	.	.	.	3.51µM*	1.24µM*	0.157µM*
COc1cccc(C(=O)N2CCC3(CC2)N(c2ccccc2)C(=O)CS3(=O)=O)c1	i	i	.	3.1%	.	.	.	.
O=C(Nc1cccc(F)c1)C1CCN(C(=O)c2ncn3c2COC(c2ccccc2)C3)CC1 (stereo not given)	i	6.2%	?	-0.7%	1µM*	9.9%	0.989µM*	0.881µM*
Cc1ccc2nc([C@H]3CCN(C(C)C)C3)[nH]c2c1	-7.7%[88.5 µM]	?	28.2µM*	-25.4%[174 µM]	7.94µM*	17.2%[65.7 µM]	16.3%[65.7 µM]	?
O=C1c2cnc(-c3ccccc3)nc2OCCN1CC1CC1	.	.	.	.	.	?	?	16.1µM*
CNC(=O)c1cccc(-c2cnc(NC(=O)c3ccncc3)c3c2CCO3)c1	-4.9%[88.5 µM]	-14.9%[172 µM]	-15.2%[70.6 µM]	?	12.6µM*	23.4%[49.3 µM]	?	?
Cc1cccc(CN(C)C2CCCc3ccccc32)c1 (stereo not given)	-2.0%[88.5 µM]	i	26.8%[70.6 µM]	-14.1%[138 µM]	i	.	.	.
COc1ccc(-c2noc(-c3ccc(N4CCN(C)CC4)c([N+](=O)[O-])c3)n2)cc1	.	.	.	.	.	20.8%	13.2%	?
CN(Cc1ccc2nonc2c1)Cc1cn(-c2ccccc2)nn1	-0.5%[11.5 µM]	?	3.8%	-11.7%	i	.	.	.
OCC1(CC2CC2)CCCN(c2nc(-c3ccccc3)no2)C1 (stereo not given)	i	?	-3.5%	?	14.1µM*	10.9%	12.5%	-12.2%
SMILES	GPT2 inhibitor	HEK cytotox	hNpr1 antagonist	3T3 cytotox	FLuc inh-1	FLuc SDR no ATP	FLuc SDR ATP	FLuc inh-2
CNC(=O)CCn1ncc2cc(OCc3ccccc3-c3cccc(NC(C)=O)c3)ccc21	?	?	-19.2%	?	8.91µM*	26.7%	?	3.13µM*
CCOC(=O)[C@H]1[C@@H](O)C(=O)N(Cc2ccccc2)C12CCN(C(=O)CC1CCCC1)CC2	.	-2.5%	.	?	.	.	.	.
Cc1ccc(C(=O)Nc2onc3c2CCCC3)cc1	.	.	.	.	.	?	3.94µM*	0.989µM*
C[C@@H]1C(=O)O[C@H]2[C@H]1CC[C@@]1(C)Cc3sc(NCc4ccccc4)nc3[C@@H](C)[C@H]21	-29.8%[88.5 µM]	?	?	?	3.55µM*	?	16.6%[49.3 µM]	7.18µM*
Cc1ccc(/C=C/c2nc3ccccc3n2S(=O)(=O)c2cccc(Cl)c2)cc1	.	.	.	.	.	0.556µM*	0.7µM*	0.124µM*
COc1ccc(Nc2nc(-c3ccccc3F)no2)cc1OC	i	?	?	?	2.24µM*	30.0%	?	3.51µM*
COCCn1c(C)cnc1C1CCN(S(=O)(=O)c2cccc(F)c2)C1 (stereo not given)	i	0.3%	.	-14.3%	.	.	.	.
CCOc1cc(C(=O)N2CCC(N3CCN(C)CC3)CC2)ccc1Nc1ncc2c(n1)N(C1CCCC1)c1ccccc1C(=O)N2C	4.3%	.	.	.	.	.	.	.
CN(C)Cc1nnc(C2CC(NC(=O)c3cc4ncccn4n3)C2)n1C (stereo not given)	-0.8%	-3.9%	2.8%	2.9%	i	.	.	.
